Data on 24 compounds can be found in PubChem BioAssay (NCATS).

Common to all, as to test: qHTS profiling for inhibitors of Plasmodium falciparum proliferation (AID 504749); further: nearly all actives have a fitted effect of over 60% in size
Holding throughout (conditions): P. falciparum in erythrocytes, SYBR Green DNA, 72 h; series mostly up to 28.7 µM
For orientation: In qHTS, concentration-response curves come from the screen itself.

The test system of one assay is FAB9. In a few lines: (§1)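 SYBR Green fluorescence (ex 485 nm, em 535 nm) reports parasite DNA after 72 h compound exposure of infected red cells at 0.3% parasitemia, 2.5% hematocrit; signal normalized to 0.29 uM artemisinin and vehicle wells.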
For another assay, the system named is GB4. In a few lines:
as §1

In the next assay the test system is HB3. In a few lines: as §1
For a further assay, the system named is ICS. In a few lines:
as §1

A further assay has as its system JCK. In a few lines:
as §1

In another assay the test system is N140. In a few lines: as §1
For a further assay, the system named is P93_24. In a few lines:
as §1

The subject of another assay is P94_40. In a few lines:
as §1

A further assay concerns PAD. In a few lines:
as §1

The subject of a further assay is PC15. In a few lines: as §1

Records with an inconclusive call do not appear. Active and inactive are the calls of the source. The call rests on the fitted dose curve; in most records, active means well fitted inhibition curve with a large enough effect; inconclusive means small, poorly fitted or top-dose-only effect; inactive means flat fitted curve, though single readings scatter.
Potency means the concentration at half of the fitted maximal effect.

Regarding `CCC1(c2ccccc2)C(=O)NC(=O)N(C(=O)c2ccccc2)C1=O` (centres undefined), the Potency entry with FAB9, in the assay with GB4, with HB3, in the assay with ICS, in the assay on JCK and with N140 was “inactive” throughout. Besides, the Potency result in the assay with P93_24, in the assay on P94_40, in the assay with PAD and in the assay on PC15 was “inactive” throughout.
Turning to `ClCC1CO1` (centres undefined), the Potency entry with FAB9, with GB4, in the assay with HB3, in the assay with ICS, with JCK and in the assay on N140 was “inactive” each time. Moreover, the Potency result in the assay with P93_24, in the assay with P94_40, in the assay on PAD and in the assay on PC15 was “inactive” in each case.
Turning to `O=[N+]([O-])C(Br)(CO)CO`, the Potency entry in the assay on FAB9, in the assay with GB4, with HB3, in the assay with ICS, in the assay on JCK and in the assay with N140 was “inactive” each time. For the same compound, the Potency entry in the assay with P93_24, in the assay on P94_40, in the assay with PAD and in the assay on PC15 was “inactive” in each case.
With `S=C=S`, the Potency entry with FAB9, with GB4, in the assay on HB3, in the assay with ICS, with JCK and in the assay on N140 was “inactive” in each case. Besides, the Potency entry in the assay with P93_24, in the assay on P94_40, in the assay with PAD and with PC15 was “inactive” in each case.
On to `Cn1sc(Cl)cc1=O`, for which the Potency result in the assay with FAB9, in the assay with GB4, with HB3, in the assay with ICS, in the assay with JCK and with N140 was “inactive” throughout. The Potency entry with P93_24, in the assay on P94_40, in the assay with PAD and in the assay with PC15 was “inactive” throughout.
With `CC(=O)OC1CN2CCC1CC2` (centres undefined), the Potency result with FAB9, with GB4, in the assay on HB3, with ICS, in the assay with JCK and with N140 was “inactive” throughout. The Potency result in the assay on P93_24, with P94_40, in the assay with PAD and with PC15 was “inactive” throughout.
Take `CCON=O`: the Potency result in the assay on FAB9, in the assay on GB4, in the assay on HB3, with ICS, with JCK and with N140 was “inactive” in each case. The Potency result in the assay with P93_24, in the assay on P94_40, in the assay on PAD and with PC15 was “inactive” throughout.
With `FC(F)OC(F)(F)C(F)Cl` (centres undefined), the Potency result in the assay on FAB9, in the assay with GB4, with HB3, in the assay on ICS, in the assay on JCK and in the assay with N140 was “inactive” in each case. Further, the Potency entry in the assay on P93_24, in the assay with P94_40, with PAD and in the assay on PC15 was “inactive” each time.
With `C#CC(C)(O)CC` (centres undefined), the Potency entry in the assay on FAB9, in the assay with GB4, with HB3, in the assay on ICS, in the assay on JCK and in the assay with N140 was “inactive” in each case. In addition, the Potency result in the assay on P93_24, in the assay on P94_40, in the assay with PAD and with PC15 was “inactive” in each case.
Turning to `Clc1ccc(C2(Cn3cncn3)OCCO2)c(Cl)c1`, the Potency entry in the assay on FAB9, in the assay with GB4, with HB3, in the assay on ICS, in the assay on JCK and in the assay with N140 was “inactive” in each case. In addition, the Potency result in the assay with P93_24, in the assay on P94_40, in the assay with PAD and in the assay with PC15 was “inactive” each time.
Take `C[C@H]1CC[C@@H]2[C@@H](C)[C@H]3[C@H](C[C@H]4[C@@H]5CC=C6CC(O[C@@H]7O[C@H](CO)[C@H](O)[C@H](O[C@@H]8O[C@H](CO)[C@@H](O)[C@H](O)[C@H]8O)[C@H]7O[C@H]7O[C@@H](C)[C@H](O)[C@@H](O)[C@H]7O)CC[C@]6(C)[C@H]5CC[C@]34C)N2C1` (some centres undefined): the Potency result in the assay on FAB9, in the assay with GB4, in the assay on HB3, with ICS, in the assay with JCK and in the assay on N140 was “inactive” throughout. For the same compound, the Potency entry in the assay on P93_24, in the assay on P94_40, with PAD and in the assay on PC15 was “inactive” throughout.
`CC(C)CCON=O`: the Potency entry in the assay with FAB9, with GB4, in the assay on HB3, in the assay on ICS, with JCK and with N140 was “inactive” in each case. Also, the Potency result in the assay with P93_24, in the assay on P94_40, with PAD and with PC15 was “inactive” throughout.
For the compound `CNC(=O)OCC[N+](C)(C)C`, the Potency result in the assay with FAB9, in the assay with GB4, in the assay on HB3, with ICS, in the assay with JCK and in the assay on N140 was “inactive” each time. Further, the Potency result in the assay with P93_24, in the assay on P94_40, in the assay on PAD and with PC15 was “inactive” each time.
As to `CCCCNCC(O)c1ccc(O)cc1` (centres undefined), the Potency entry with FAB9, with GB4, with HB3, with ICS, in the assay on N140 and in the assay with P93_24 was “inactive” in each case. The Potency result in the assay on P94_40, in the assay with PAD and with PC15 was “inactive” each time. Further, the Potency with JCK was 1.12 µM (active).
For the compound `ClC(Cl)(Cl)Cl`, the Potency entry in the assay with FAB9, with GB4, in the assay on HB3, in the assay with ICS, in the assay on JCK and in the assay with N140 was “inactive” throughout. In addition, the Potency entry with P93_24, in the assay on P94_40, with PAD and with PC15 was “inactive” in each case.
As for `CCC1(C)CC(=O)NC(=O)C1`, the Potency result in the assay on FAB9, with GB4, in the assay on HB3, with ICS, in the assay with JCK and in the assay on N140 was “inactive” throughout. In addition, the Potency result in the assay with P93_24, with P94_40, in the assay on PAD and in the assay on PC15 was “inactive” throughout.
Consider `Clc1ccccc1Cl`, for which the Potency result with FAB9, with GB4, in the assay with HB3, with ICS, with JCK and with N140 was “inactive” throughout. The Potency entry with P93_24, in the assay with P94_40, in the assay on PAD and in the assay with PC15 was “inactive” each time.
Take `COC([CH2][Hg])CNC(=O)c1ccccc1OCC(=O)O` (centres undefined): the Potency result in the assay with FAB9, with GB4, with HB3, in the assay with ICS, with JCK and with N140 was “inactive” each time. The Potency result with P93_24, with P94_40, in the assay on PAD and in the assay with PC15 was “inactive” in each case.
As to `O=C1CCO1`, the Potency entry in the assay with FAB9, in the assay on GB4, in the assay with HB3, in the assay with ICS, with JCK and in the assay with N140 was “inactive” in each case. For the same compound, the Potency result in the assay with P93_24, in the assay with P94_40 and with PAD was “inactive” each time.
`O=C(O)C(Cl)(Cl)Cl`: the Potency entry in the assay on FAB9, in the assay with GB4, in the assay on HB3, in the assay with ICS, in the assay on JCK and in the assay with N140 was “inactive” each time. In addition, the Potency entry with P93_24, in the assay with P94_40, with PAD and in the assay with PC15 was “inactive” each time.
`C=CCN(C1=NCCN1)c1c(Cl)cccc1Cl`: the Potency result with FAB9, with GB4, in the assay on HB3, with ICS, with JCK and in the assay with N140 was “inactive” each time. Also, the Potency result with P93_24, in the assay with P94_40, in the assay on PAD and in the assay with PC15 was “inactive” in each case.
`CCC1(CC)C(=O)NC(=O)N(C)C1=O`: the Potency result in the assay with FAB9, in the assay on GB4, in the assay with HB3, in the assay on ICS, with JCK and with N140 was “inactive” each time. The Potency entry in the assay with P93_24, in the assay with P94_40, in the assay on PAD and in the assay on PC15 was “inactive” throughout.
For the compound `O=C1CCCCC1CN1CCCCC1` (centres undefined), the Potency result in the assay on FAB9, in the assay on GB4, in the assay on HB3, in the assay with ICS, with JCK and in the assay with N140 was “inactive” throughout. Further, the Potency result in the assay with P93_24, with P94_40, in the assay with PAD and with PC15 was “inactive” throughout.
As to `O=C(CS(=O)C(c1ccccc1)c1ccccc1)NO` (centres undefined), the Potency result in the assay on FAB9, with GB4, with HB3, in the assay with ICS, with JCK and with N140 was “inactive” in each case. In addition, the Potency entry in the assay on P93_24, in the assay on P94_40, with PAD and in the assay with PC15 was “inactive” in each case.
